Laboratory results: PubChem BioAssay (EPA / NIEHS)
Several values for one entry are separate records, joined by “and”; a condition that tells them apart may be missing. Identical values can stand only once. Inconclusive results are not listed. Activity calls are given as the source filed them. How the source made its calls: active means hit-call score of the fitted dose curve at least 0.9, where 1 is the maximum; inconclusive means response in the unintended direction; inactive means score below 0.9.

The molecules below were run against human CYP2C9, CYP2C9 (gene 1559) (UniProt P11712) (assay: NVS_ADME_hCYP2C9: NovaScreen (NVS) CYP450-related Enzyme Activity (ADME) Assay for human CYP2C9 (AID 2283108)).
Sequence of human CYP2C9, CYP2C9 (gene 1559) (P11712 whole entry, looked up): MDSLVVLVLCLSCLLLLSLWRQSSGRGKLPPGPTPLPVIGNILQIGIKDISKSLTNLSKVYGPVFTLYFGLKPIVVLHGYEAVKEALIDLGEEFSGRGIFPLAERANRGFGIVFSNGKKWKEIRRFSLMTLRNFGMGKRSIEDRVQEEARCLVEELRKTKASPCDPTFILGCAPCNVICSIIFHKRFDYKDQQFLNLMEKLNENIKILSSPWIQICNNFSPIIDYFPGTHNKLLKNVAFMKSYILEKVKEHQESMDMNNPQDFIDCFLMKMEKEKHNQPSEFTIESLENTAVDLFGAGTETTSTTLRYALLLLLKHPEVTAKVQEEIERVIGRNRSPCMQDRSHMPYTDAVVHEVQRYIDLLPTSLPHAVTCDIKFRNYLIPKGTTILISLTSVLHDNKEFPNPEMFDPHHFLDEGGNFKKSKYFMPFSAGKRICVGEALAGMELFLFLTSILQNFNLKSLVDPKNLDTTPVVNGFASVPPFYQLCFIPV
Method: NVS_ADME_hCYP2C9 is a biochemical, single-readout assay that uses extracted gene-proteins from SF9 in a cell-free assay. Measurements were taken 0.75 hour after chemical dosing in a 96-well plate.NVS_ADME_hCYP2C9 is one of one assay component(s) measured or calculated from the NVS_ADME_hCYP2C9 assay. It is designed to make measurements of enzyme activity, a form of enzyme reporter, as detected with fluorescence intensity signals by Fluorescence technology.Data from the assay component NVS_ADME_hCYP2C9 was analyzed into 1 assay endpoint. This assay endpoint, NVS_ADME_hCYP2C9, was analyzed in the positive analysis fitting direction relative to Acetonitrile as the negative control and baseline of activity. Using a type of enzyme reporter, loss-of-signal activity can be used to understand changes in the enzymatic activity as they relate to the gene CYP2C9. Furthermore, this assay endpoint can be referred to as a primary readout, because this assay has produced multiple assay endpoints where this one serves a enzymatic activity function. To generalize the intended target to other relatable targets, this assay endpoint is annotated to the cyp intended target family, where the subfamily is xenobiotic metabolism.
Binding assays used specific radioligands (tritiated, iodinated) with non-radioactive competitive displacement ligands in agonist or antagonist protocols (as indicated) and various reference compounds and inhibitors to titrate specific binding to receptors and transporters. Most enzyme assays (CYPs, kinases, phosphatases, proteases, HDACs) used recombinant protein and specific substrates (fluorescence mostly, some colorimetric and radioactive) and inhibitors, followed by a biochemical separation of substrate and product. All assays for the biochemical HTS were initially run in duplicate at a single concentration (10 uM for CYP450 assays and 25 uM for all others). […] Each assay was run with positive and negative controls, and concurrent controls on every plate. The follow-up (secondary) screen tested active chemical-pairs in concentration series, as well as a few additional assays not tested in the primary screen, some selected negative inactives, and several cases re-run in the concentration series for confirmatory purposes.
`O=[N+]([O-])c1cc(C(F)(F)F)c(Cl)c([N+](=O)[O-])c1Nc1ncc(C(F)(F)F)cc1Cl` was tested, and the AC50 was 1.84 µM (active).
`COP(=O)(OC)OC(Br)C(Cl)(Cl)Br` (stereo not drawn) was tested, and the outcome was “inactive”.
For `CCCSP(=O)(OCC)Oc1ccc(Br)cc1Cl` (stereo not drawn), the AC50 was 7.09 µM (active).
For `CCOP(=S)(OCC)Oc1ccc2c(C)c(Cl)c(=O)oc2c1`, the AC50 was 0.798 µM (active).
With `CC(C)=CC1C(C(=O)OCN2C(=O)C3=C(CCCC3)C2=O)C1(C)C` (stereo not drawn) the AC50 was 10 µM (active).
`CC1(C(=O)Nc2ccc(O)c(Cl)c2Cl)CCCCC1` was tested, and the AC50 was 2.58 µM (active).
`CCCOCC(=Nc1ccc(Cl)cc1C(F)(F)F)n1ccnc1` was tested, and the AC50 was 4.36 µM (active).
In the case of `CCOP(=S)(OCC)OC(Cl)C(Cl)(Cl)Cl` (stereo not drawn), the AC50 is reported as 10 µM (active).
`S=C1NCCN1` was tested, and the outcome was “inactive”.
For `CCOP(=S)(OCC)Oc1ccc([N+](=O)[O-])cc1`, the AC50 was 2.62 µM (active).
For `CCC(=NOC/C=C/Cl)C1=C(O)CC(C2CCOCC2)CC1=O` (stereo not drawn), the outcome was “inactive”.
In the case of `COc1cccc(C(=O)NN(C(=O)c2cc(C)cc(C)c2)C(C)(C)C)c1C`, the outcome is reported as “inactive”.
For `C#CCC1=C(C)C(OC(=O)C2C(C=C(C)C)C2(C)C)CC1=O` (stereo not drawn), the AC50 was 7.23 µM (active).
With `FC(F)C(F)(F)OCC(Cn1cncn1)c1ccc(Cl)cc1Cl` (stereo not drawn) the AC50 was 2.91 µM (active).
For `CC(C1CC1)C(O)(Cn1cncn1)c1ccc(Cl)cc1` (stereo not drawn), the AC50 was 54.7 nM (active) and 47.4 nM (active).
In the case of `Cc1cc(C2CC2)nc(Nc2ccccc2)n1`, the AC50 is reported as 7 µM (active).
`C[Si](Cn1cncn1)(c1ccc(F)cc1)c1ccc(F)cc1` was tested, and the AC50 was 1.04 µM (active).
For `CCOC(=O)CC(SP(=O)(OC)OC)C(=O)OCC` (stereo not drawn), the AC50 was 1.98 µM (active).
